# Experimental data taken from PubChem BioAssay AID1159580 (chemical genetic matrix, 2015).
# About 2,000 (36%) of roughly 5,500 compounds were called active. Inconclusive results (about 18%) are left out. The list shows a part of the results. Unmarked numbers belong to inactive results. Rule as the data show it: active = normalized growth mostly below about 0.91 (no sharp cut-off); inconclusive = no clear call, values can overlap the other calls; inactive = mostly above about 0.92.
# Experiment: chemical genetic growth profiling, strain panel (AID 1159580);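 also: tested at 20 µM; growth read once vehicle control cultures reached saturation at 30 °C; 1 = growth at the plate median or of vehicle wells; lower values mean less growth of the strain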
# Conditions: growth OD
# [1] = S. cerevisiae deletion strains, locus YAL013W, strain DEP1, active compounds read low
# [2] = S. cerevisiae deletion strains, locus YBR229C, strain ROT2, active compounds read low
# [3] = S. cerevisiae deletion strains, locus YDL101C, strain DUN1, active compounds read low
# [4] = S. cerevisiae deletion strains, locus YDL134C, strain PPH21, active compounds read low
# [5] = S. cerevisiae deletion strains, locus YDR150W, strain NUM1, active compounds read low
# [6] = S. cerevisiae deletion strains, locus YEL061C, strain CIN8, active compounds read low
# [7] = S. cerevisiae deletion strains, locus YGR078C, strain PAC10, active compounds read low
# [8] = S. cerevisiae deletion strains, locus YHR030C, strain SLT2, active compounds read low
# [9] = S. cerevisiae deletion strains, locus YHR087W, strain rtc3, active compounds read low
# [10] = S. cerevisiae deletion strains, locus YJR043C, strain POL32, active compounds read low
# [11] = S. cerevisiae deletion strains, locus YJR075W, strain HOC1, active compounds read low
# [12] = S. cerevisiae deletion strains, locus YLR039C, strain RIC1, active compounds read low
# [13] = S. cerevisiae deletion strains, locus YLR058C, strain SHM2 (second series), active compounds read low
# [14] = S. cerevisiae deletion strains, locus YLR085C, strain ARP6, active compounds read low
# [15] = S. cerevisiae deletion strains, locus YLR262C, strain YPT6, active compounds read low
# [16] = S. cerevisiae deletion strains, locus YML094W, strain GIM5, active compounds read low
# [17] = S. cerevisiae deletion strains, locus YMR219W, strain ESC1, active compounds read low
# [18] = S. cerevisiae deletion strains, locus YMR263W, strain SAP30, active compounds read low
# [19] = S. cerevisiae deletion strains, locus YMR307W, strain GAS1, active compounds read low
# [20] = S. cerevisiae deletion strains, locus YNL153C, strain GIM3, active compounds read low
# [21] = S. cerevisiae deletion strains, locus YNL298W, strain CLA4 (second series), active compounds read low
# [22] = S. cerevisiae deletion strains, locus YNL322C, strain KRE1, active compounds read low
# [23] = S. cerevisiae deletion strains, locus YNR030W, strain Alg12, active compounds read low
# [24] = S. cerevisiae deletion strains, locus YOL006C, strain TOP1, active compounds read low
# [25] = S. cerevisiae deletion strains, locus YPL055C, strain LGE1, active compounds read low
# [26] = S. cerevisiae deletion strains, locus YPL241C, strain CIN2, active compounds read low
# [27] = S. cerevisiae deletion strains, locus YPR135W, strain CTF4, active compounds read low
structure (smiles),measurement,setting,value
O=C1CCCN1c1ccc(Cl)c(Cl)c1,normalized growth,[1],0.987
same,normalized growth,[2],0.977
same,normalized growth,[3],0.939
same,normalized growth,[4],0.969
same,normalized growth,[5],0.968
same,normalized growth,[6],0.933
same,normalized growth,[7],0.976
same,normalized growth,[8],0.8
same,normalized growth,[9],0.989
same,normalized growth,[10],0.97
same,normalized growth,[11],0.983
same,normalized growth,[12],0.916
same,normalized growth,[13],0.988
same,normalized growth,[14],0.894
same,normalized growth,[15],0.949
same,normalized growth,[16],0.853 (active)
same,normalized growth,[17],0.988
same,normalized growth,[18],0.984
same,normalized growth,[19],0.9
same,normalized growth,"S. cerevisiae deletion strains, locus YNL128W, strain TEP1, active compounds read low",0.94
same,normalized growth,[20],0.95
same,normalized growth,[21],0.911
same,normalized growth,[22],0.974
same,normalized growth,[23],0.96
same,normalized growth,[24],0.748
same,normalized growth,[25],0.889
same,normalized growth,[26],0.847 (active)
same,normalized growth,[27],0.913
same,normalized growth,"S. cerevisiae strains, strain wild type, active compounds read low",0.978
O=C(Cc1ccc(Cl)c(Cl)c1)OCCN1CCCC1,normalized growth,"S. cerevisiae deletion strains, locus YAL040C, strain CLN3, active compounds read low",1.02
same,normalized growth,"S. cerevisiae deletion strains, locus YDR363W, strain ESC2, active compounds read low",1.02
same,normalized growth,"S. cerevisiae deletion strains, locus YER002W, strain NOP16, active compounds read low",0.997
same,normalized growth,[7],0.994
same,normalized growth,[20],0.999
same,normalized growth,"S. cerevisiae deletion strains, locus YNL175C, strain NOP13, active compounds read low",1.02
same,normalized growth,"S. cerevisiae deletion strains, locus YNL197C, strain WHI3, active compounds read low",1
same,normalized growth,"S. cerevisiae deletion strains, locus YNL224C, strain SQS1, active compounds read low",1.01
same,normalized growth,[22],0.99
same,normalized growth,"S. cerevisiae deletion strains, locus YOR083W, strain WHI5 (second series), active compounds read low",1.03
Cc1ccc(=O)n(Cc2ccc(Cl)c(Cl)c2)n1,normalized growth,[1],0.989
same,normalized growth,[2],1.01
same,normalized growth,[3],0.958
same,normalized growth,[4],0.989
same,normalized growth,[5],0.968
same,normalized growth,[6],1
same,normalized growth,[7],0.977
same,normalized growth,[8],0.892
same,normalized growth,[9],1.01
same,normalized growth,[10],0.966
same,normalized growth,[11],0.986
same,normalized growth,"S. cerevisiae deletion strains, locus YKL190W, strain CNB1, active compounds read low",0.988
same,normalized growth,[12],0.921
same,normalized growth,[13],0.986
same,normalized growth,[14],0.938
same,normalized growth,[15],0.913
same,normalized growth,[16],0.974
same,normalized growth,[17],0.992
same,normalized growth,[18],0.99
same,normalized growth,[19],1.06
same,normalized growth,[20],0.949
same,normalized growth,[21],0.954
same,normalized growth,[22],0.988
same,normalized growth,[23],0.988
same,normalized growth,[24],0.899
same,normalized growth,[25],1.03
same,normalized growth,[26],0.985
same,normalized growth,[27],0.918
